# Rows were chosen to be rich in hits. Some 1.4% of all compounds tested hit in one or more screens of this group.
# Vif-APOBEC3F blk – Vif-A3F binding inhibition | HeLa A3F-eYFP + Vif (tagged APOBEC3F with the HIV-1 protein that degrades it), YFP fluorescence increase | Potency, µM (top dose mostly 46.1 µM), for inactives: at the highest dose activity, negative = active | hit rate 0.2% among 390,000; further: potency means the concentration at half of the fitted maximal effect; % of control where 0% means no effect; nearly all actives have a fitted effect of over 65% in size
#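 HeLa cells stably expressing Vif plus C-terminally eYFP-tagged A3F were seeded, incubated overnight at 37 deg C, dosed with compound, incubated overnight again at 37 deg C. Yellow fluorescence (Ex 488/Em 500-530) reported blocked Vif-mediated A3F-eYFP degradation.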
# TSG101-PTAP inh – blocks PTAP/TSG101 interaction to inhibit HIV-1 budding | Q99816 | Fluorescence polarization, FITC-PTAP peptide / Tsg101 binding | Potency, µM (doses to about 115 µM), for inactives: at the highest dose activity change, negative = inhibition, usual class: inhibitors | 340,000 tested, under 10 active | AID 493005; active means well fitted inhibition curve with a large enough effect in the main read-out, with a control signal flat, not every such curve was filed as active; inconclusive means small, poorly fitted or top-dose-only effect, or effect the other way, or a change in a side signal; inactive means no such curve, though single readings can be large or run the other way; further: potency means the concentration at half of the fitted maximal effect; % of control where 0% means no effect
# Target sequence (Q99816 whole entry, looked up): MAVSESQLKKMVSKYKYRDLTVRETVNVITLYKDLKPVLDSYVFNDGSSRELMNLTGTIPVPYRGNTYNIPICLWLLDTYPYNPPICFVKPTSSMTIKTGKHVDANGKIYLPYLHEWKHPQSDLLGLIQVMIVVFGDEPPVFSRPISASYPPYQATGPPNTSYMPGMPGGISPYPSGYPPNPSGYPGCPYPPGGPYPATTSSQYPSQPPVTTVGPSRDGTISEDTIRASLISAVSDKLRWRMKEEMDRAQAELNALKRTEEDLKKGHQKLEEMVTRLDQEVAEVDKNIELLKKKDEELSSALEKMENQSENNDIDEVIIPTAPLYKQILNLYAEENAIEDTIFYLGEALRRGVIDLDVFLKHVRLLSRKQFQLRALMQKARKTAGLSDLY
#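 Fluorescence polarization binding of Tsg101 binding domain (10 uM final) to FITC-labeled PTAP peptide (50 nM final) in HEPES pH 7.5 buffer with NaCl, Tween 20, EDTA, TCEP. Compounds added before peptide; binding 20 min at RT.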
# ASM inhibitor – human S-ASM enzyme inhibition; P17405; placental ASM, HMU-PC fluorogenic substrate, 60 min; Potency, µM (series often up to 57.5 µM), inactives show at the top dose activity change, negative = inhibition, usual class: inhibitors; hit rate 0.006% among 340,000; further: potency means the concentration at half of the fitted maximal effect
#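 HMU-PC0 cleavage (9 uM final) by human placental ASM, 60 min at 37 °C following 10 min compound exposure at RT; stopped at pH 10, fluorescence Ex 386/Em 447 nm.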
# 12-LOX inh – blocks human arachidonate 12S-lipoxygenase. P18054. purified 12hLO, xylenol orange hydroperoxide absorbance. Potency, µM (highest dose often 108 µM), for inactives: top-dose activity change, negative = inhibition, most hits filed as inhibitors. hit rate 1.1% among 580,000. AID 1671190; further: potency means the concentration at half of the fitted maximal effect; on the % scale 0 is the no-effect control and ±100 the full control effect
#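 Purified human 12hLO at 150 nM in 25 mM Hepes, 0.01% Triton X-100, pH 7.0, preincubated 15 min at room temperature with compound. Reaction started with 40 uM arachidonic acid, 30 min at room temperature. Hydroperoxide measured by Fe-xylenol orange, 573/405 nm absorbance ratio.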
# pAkt inh – Akt phosphorylation inhibition | Neuro2A IGF-stimulated pAkt S473 HTRF, 20 min; hits give low values | activity change, % for hits at 50 µM | hit rate 0.32% among 360,000 | AID 651550; in the data active means activity change below about -80%; inconclusive means mostly about -51% to -80%; further: on the % scale 0 is the no-effect control and ±100 the full control effect
#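 Neuro2A cells (4,500/well, DMEM with 0.5% FBS) were treated with compound at a single 50 µM final concentration, stimulated with 6 nM IGF for 20 min at 37 °C, and lysed. Phospho-Akt Ser473 was read by HTRF as 665/615 ratio ×10^4.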
# Vif-APOBEC3G blk – blocks the Vif interaction with human APOBEC3G | AID 602310 | hit rate 0.076% among 410,000 | Potency, µM (doses to about 46.1 µM), inactives show top-dose activity, negative = active, hits mostly inhibitors | HeLa A3G-eYFP + Vif (tagged APOBEC3G with the HIV-1 protein that degrades it), YFP fluorescence, overnight | Q9HC16; further: potency means the concentration at half of the fitted maximal effect; on the % scale 0 is the no-effect control and ±100 the full control effect; nearly all actives have a fitted effect of over 60% in size
#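 HeLa cells stably expressing Vif and C-terminally eYFP-tagged A3G, seeded overnight at 37 deg C, then exposed to compound by pintool overnight at 37 deg C. Rise in yellow fluorescence (Ex 488/Em 500-530, Acumen) marks blocked Vif-driven A3G degradation.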
# Starred values were filed as active, the others as inactive; i = inactive; ? = inconclusive; nt = not tested or not shown; [ ] = another dose, or the depositor's remark. Unless noted, the call rests on the fitted dose curve; in most records, active means well fitted curve in the direction sought with a large enough effect; inconclusive means small, poorly fitted or top-dose-only effect, or another doubt; inactive means no such curve, though single readings can be large; an effect the other way counts as inactive or inconclusive.
SMILES,Vif-APOBEC3F blk,TSG101-PTAP inh,ASM inhibitor,12-LOX inh,pAkt inh,Vif-APOBEC3G blk
O=C1CCC2(CCN(C(=O)c3ccco3)CC2)CN1CC1CCCO1 (stereo not drawn),nt,nt,nt,20%,nt,nt
CCN1CCN(C(c2ccc(C(F)(F)F)cc2)c2ccc3cccnc3c2O)CC1 (stereo not drawn),-29%,1%,-2%,8.9µM*,i,-27%
CNc1sc(C(C)=O)cc1C,nt,nt,nt,13µM*,nt,nt
O=C(O)CCc1oc2cc(O)ccc2c(=O)c1-c1nc2ccccc2[nH]1,nt,nt,nt,-13%,nt,nt
Cc1ccc(NC(=O)/C=C/c2cccs2)cc1,nt,nt,nt,3%,nt,nt
COc1ccccc1C(=O)NC(=S)/C=C1/N(C)c2ccccc2C1(C)C,-7%,-2%,-12%,28µM*,i,3%
Cc1ccc(CN(C)C(=O)CS(=O)(=O)Cc2nc(-c3ccccc3)oc2C)cc1,nt,nt,nt,4%,nt,nt
COc1ccc(CCNC(=O)CN(c2cc(Cl)ccc2C)S(=O)(=O)c2ccccc2)cc1,nt,nt,nt,17%,nt,nt
COc1cc(C(=O)Nc2ccc(-c3nnc(-c4ccco4)o3)cc2)cc(OC)c1OC,-6%,-3%,-2%,-23%,-102%*,-1%
CS(=O)(=O)N1N=C(c2ccccc2)CC1c1ccc2c(c1)OCO2 (stereo not drawn),?,?,3%,-14%,i,10µM*
O=C(COc1ccc(S(=O)(=O)NC2CCCC2)cc1)NCc1ccccn1,nt,nt,nt,11%,nt,nt
Cc1ccc(NC(=O)N2CCCC2C(=O)NCCc2ccccc2)cc1 (stereo not drawn),-1%,-3%,0%,?,-121%*,-5%
CC(C)Cn1nc(C(=O)NCc2cccc(CN(C)C)c2)c2ccccc2c1=O,nt,nt,nt,12%,nt,nt
CCOc1ccc(NC(=O)/C(C#N)=C\c2ccc(N3CCCC3)c(C)c2)cc1,11µM*,?,0%,?,i,?
CCOC(=O)C1=C(O)c2ccccc2C(=O)/C1=C\c1ccc(CC)cc1,22µM*,0%,3%,?,i,?
Clc1ccc(-c2csc(-c3nc(-c4ccc(Br)s4)cs3)n2)cc1,1%,nt,nt,-18%,nt,0%
COc1cc(CNC(=O)c2nc3nc(-c4ccccc4)c(Cl)cc3n2C)cc(OC)c1,nt,nt,nt,-12%[176 µM],nt,nt
O=C(NCc1ccccn1)C1CCC(CNS(=O)(=O)c2ccccc2)CC1 (stereo not drawn),nt,nt,nt,7%,nt,nt
Nc1nonc1-c1nc2ccccc2n1CC(=O)Nc1cccc(C(F)(F)F)c1,25µM*,nt,nt,-18%,nt,?
CCn1cc(S(=O)(=O)Nc2cc(Cl)cc(Cl)c2)cn1,nt,nt,nt,-8%,nt,nt
Cn1cc(C(=O)c2ccc(Cl)cc2Cl)cc1C(=O)N/N=C(\N)COc1ccccc1,-10%,-6%,-2%,470%,-109%*,0%
O=[N+]([O-])c1ccc(C2=Nc3cc(Cl)ccc3OC2)cc1,25µM*,2%,-11%,?,i,-5%
Cc1ccc(-c2n[nH]c(=S)n2/N=C/c2ccc(C)s2)cc1,-7%,-3%,-4%,16µM*,i,2%
Cc1nn(C)cc1B1OC(C)(C)C(C)(C)O1,nt,nt,nt,-1%,nt,nt
O=C(O)[C@@H](c1ccccc1)N1Cc2ccccc2C1=O,-8%,0%,-2%,40µM*,i,-2%
SMILES,Vif-APOBEC3F blk,TSG101-PTAP inh,ASM inhibitor,12-LOX inh,pAkt inh,Vif-APOBEC3G blk
Cc1ccc(OCC(=O)NC2CC(C)(C)NC(C)(C)C2)cc1C,-1%,-8%,3%,2%,i,-2%
Cc1cc(=O)oc2cc(OCc3nc(-c4ccccc4)no3)ccc12,nt,nt,nt,0%,nt,nt
N#CC(c1ccccc1O)N1N=C(c2ccccc2)CC1c1ccccc1 (stereo not drawn),6%,0%,-17%,-5%,i,-5%
Cc1ccc(C)c(NC(=O)C2=Cc3sc4c(c3CS2)CCCC4)c1,nt,nt,nt,18µM*,nt,nt
COC1C(=O)N(c2cccc(F)c2)C12CCN(C(=O)C1CCOCC1)CC2 (stereo not drawn),nt,nt,nt,26%,nt,nt
O=C(Cc1cccs1)N1CCN(c2cc(C(F)(F)F)ncn2)CC1,nt,nt,nt,35µM*,nt,nt

# High-throughput results from PubChem BioAssay.
